The supplement of paper PMC12494721
Counter-ions that a name gives are not always drawn.

Legend:
Conditions in all cases: incubation time: 27 h, anaerobic, 37 °C;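 for the amine columns active = adjusted P below 0.05 in both replicates with a change the same way and a mean fold change under 0.8 or over 1.25; inactive = the rest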
[1] = tested on: Clostridium sporogenes DSM 1664; test: growth (OD595) fold change vs plate DMSO controls (fold change (ratio)); higher = more growth
Summary of the method: (§1)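 Absorbance at 595 nm was read after shaking the anaerobic mGAM cultures, which had grown in 96-well plates for 27 h at 37 °C. After blank subtraction and background correction against 20 µM compound solutions in water, a calibration factor of 5 gave OD values. Growth is the fold change against the median of the plate's DMSO controls. Values are the mean of 2 biological replicates, with fold changes above 1.5 set to NA.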

[2] = tested on: Escherichia coli IAI1; test: as above
Summary of the method: as §1

[3] = tested on: Klebsiella aerogenes DSM 30053; test: as above
Summary of the method: as §1

[4] = tested on: Ruminococcus gnavus DSM 108212; test: as above
Summary of the method: as §1

[5] = tested on: Klebsiella aerogenes DSM 30053; test: fold change of Histamine concentration vs plate DMSO controls (fold change (ratio)); higher = more amine produced, active = hit call of the paper (significant change in both replicates, either direction)
Summary of the method: (§2)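 In 80 µL wells, cultures of four gut bacterial strains in mGAM started at OD 0.1 before a 1:1 dilution and grew anaerobically at 37 °C for 27 h. Compounds were added to 20 µM final, except sweeteners at 50 µM final. After extraction of whole cultures with cold acetonitrile/methanol plus 0.1% formic acid and centrifugation, amines were measured by LC–triple-quadrupole MS in dynamic MRM mode against external calibration curves, with within-batch drift correction. Values give fold change over DMSO controls on the same plate, averaged across 2 biological replicates.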

[6] = tested on: Clostridium sporogenes DSM 1664; test: fold change of Tryptamine concentration vs plate DMSO controls (fold change (ratio)); higher = more amine produced, active = hit call of the paper (significant change in both replicates, either direction)
Summary of the method: as §2

[7] = tested on: Ruminococcus gnavus DSM 108212; test: as above
Summary of the method: as §2

[8] = tested on: Escherichia coli IAI1; test: fold change of Putrescine concentration vs plate DMSO controls (fold change (ratio)); higher = more amine produced, active = hit call of the paper (significant change in both replicates, either direction)
Summary of the method: as §2

[9] = tested on: Klebsiella aerogenes DSM 30053; test: as above
Summary of the method: as §2

[10] = tested on: Escherichia coli IAI1; test: fold change of Cadaverine concentration vs plate DMSO controls (fold change (ratio)); higher = more amine produced, active = hit call of the paper (significant change in both replicates, either direction)
Summary of the method: as §2

[11] = tested on: Klebsiella aerogenes DSM 30053; test: as above
Summary of the method: as §2

[12] = tested on: Ruminococcus gnavus DSM 108212; test: fold change of 2-Phenylethylamine concentration vs plate DMSO controls (fold change (ratio)); higher = more amine produced, active = hit call of the paper (significant change in both replicates, either direction)
Summary of the method: as §2

Compound CC(C)(C)C(=O)OCOC(=O)[C@@H]1N2C(=O)[C@@H](NC(=O)[C@H](N)c3ccccc3)[C@H]2SC1(C)C [Pivampicillin] (20 µM) has a growth [1] of 0, a growth [2] of 0.949 and a growth [3] of 0.986. For the same compound, the growth [4] was 0, the “fold change of Histamine concentration” value [5] was 1.04 (inactive) and the “fold change of Tryptamine concentration” value [6] was 0.0632 (active). The “fold change of Tryptamine concentration” value [7] was 0.0656 (active), the “fold change of Putrescine concentration” value [8] was 1.01 (inactive) and the “fold change of Putrescine concentration” value [9] was 1 (inactive). The “fold change of Cadaverine concentration” value [10] was 0.968 (inactive), the “fold change of Cadaverine concentration” value [11] was 0.976 (inactive) and the “fold change of 2-Phenylethylamine concentration” value [12] was 0.0585 (active).

For CN1CCN(c2c(F)cc3c(=O)c(C(=O)O)cn(CCF)c3c2F)CC1 [Fleroxacin] (20 µM), the growth [1] was 0, the growth [2] was 0 and the growth [3] was 0. The growth [4] was 0, the “fold change of Histamine concentration” value [5] was 0.153 (active) and the “fold change of Tryptamine concentration” value [6] was 0.0453 (active). For the same compound, the “fold change of Tryptamine concentration” value [7] was 1.08 (inactive), the “fold change of Putrescine concentration” value [8] was 0.785 (inactive) and the “fold change of Putrescine concentration” value [9] was 0.902 (inactive). For the same compound, the “fold change of Cadaverine concentration” value [10] was 0.26 (active), the “fold change of Cadaverine concentration” value [11] was 0.961 (inactive) and the “fold change of 2-Phenylethylamine concentration” value [12] was 1.15 (inactive).

In the case of O=C1Nc2ccc(Cl)cc2[C@@](C#CC2CC2)(C(F)(F)F)O1 [Efavirenz] (20 µM), the growth [1] was 1.25, the growth [2] was 1.01 and the growth [3] was 1.02. For the same compound, the growth [4] was 1.22, the “fold change of Histamine concentration” value [5] was 0.986 (inactive) and the “fold change of Tryptamine concentration” value [6] was 1.02 (inactive). The “fold change of Tryptamine concentration” value [7] was 0.936 (inactive), the “fold change of Putrescine concentration” value [8] was 1.04 (inactive) and the “fold change of Putrescine concentration” value [9] was 0.985 (inactive). For the same compound, the “fold change of Cadaverine concentration” value [10] was 1.02 (inactive), the “fold change of Cadaverine concentration” value [11] was 0.997 (inactive) and the “fold change of 2-Phenylethylamine concentration” value [12] was 0.935 (inactive).

For CC1COc2c(N3CCN(C)CC3)c(F)cc3c(=O)c(C(=O)O)cn1c23 (configuration not stated) [Ofloxacin] (20 µM), the growth [1] was 0.0346, the growth [2] was 0.0388 and the growth [3] was 0.256. For the same compound, the “fold change of Histamine concentration” value [5] was 0.09 (active), the “fold change of Tryptamine concentration” value [6] was 0.0354 (active) and the “fold change of Tryptamine concentration” value [7] was 0.997 (inactive). For the same compound, the “fold change of Putrescine concentration” value [8] was 0.809 (inactive), the “fold change of Putrescine concentration” value [9] was 0.653 (active) and the “fold change of Cadaverine concentration” value [10] was 0.187 (active). For the same compound, the “fold change of Cadaverine concentration” value [11] was 0.961 (inactive) and the “fold change of 2-Phenylethylamine concentration” value [12] was 1.06 (inactive).

In the case of COc1cccc(OC)c1C(=O)N[C@@H]1C(=O)N2[C@@H]1SC(C)(C)[C@@H]2C(=O)O [Methicillin sodium] (20 µM), the growth [1] was 0.569, the growth [2] was 1.14 and the growth [3] was 0.978. The “fold change of Histamine concentration” value [5] was 1.05 (inactive), the “fold change of Tryptamine concentration” value [6] was 0.196 (active) and the “fold change of Tryptamine concentration” value [7] was 0.608 (active). The “fold change of Putrescine concentration” value [8] was 1.24 (inactive), the “fold change of Putrescine concentration” value [9] was 1 (inactive) and the “fold change of Cadaverine concentration” value [10] was 0.875 (inactive). For the same compound, the “fold change of Cadaverine concentration” value [11] was 0.969 (inactive) and the “fold change of 2-Phenylethylamine concentration” value [12] was 0.721 (inactive).

With CC(C)(O/N=C(\C(=O)N[C@@H]1C(=O)N2C(C(=O)[O-])=C(C[n+]3ccccc3)CS[C@H]12)c1csc(N)n1)C(=O)O [Ceftazidime pentahydrate] (20 µM) the growth [1] was 0.781, the growth [2] was 0.132 and the growth [3] was 0.595. The “fold change of Histamine concentration” value [5] was 1.18 (inactive), the “fold change of Tryptamine concentration” value [6] was 1.04 (inactive) and the “fold change of Tryptamine concentration” value [7] was 0.877 (inactive). The “fold change of Putrescine concentration” value [8] was 2.08 (active), the “fold change of Putrescine concentration” value [9] was 0.905 (inactive) and the “fold change of Cadaverine concentration” value [10] was 2.09 (active). The “fold change of Cadaverine concentration” value [11] was 1.16 (inactive) and the “fold change of 2-Phenylethylamine concentration” value [12] was 0.865 (inactive).

For NC1CCN(c2nc3c(cc2F)c(=O)c(C(=O)O)cn3-c2ccc(F)cc2F)C1 (configuration not stated) [Tosufloxacin hydrochloride] (20 µM), the growth [1] was 0.0344, the growth [2] was 0.0566 and the growth [3] was 0.173. For the same compound, the growth [4] was 1.45, the “fold change of Histamine concentration” value [5] was 0.0712 (active) and the “fold change of Tryptamine concentration” value [6] was 0.0441 (active). The “fold change of Tryptamine concentration” value [7] was 0.532 (active), the “fold change of Putrescine concentration” value [8] was 0.811 (inactive) and the “fold change of Putrescine concentration” value [9] was 0.642 (active). For the same compound, the “fold change of Cadaverine concentration” value [10] was 0.192 (active), the “fold change of Cadaverine concentration” value [11] was 0.978 (inactive) and the “fold change of 2-Phenylethylamine concentration” value [12] was 0.615 (active).

In the case of NC(=O)c1cc[n+](CC2=C(C(=O)[O-])N3C(=O)[C@@H](NC(=O)[C@@H](c4ccccc4)S(=O)(=O)O)[C@H]3SC2)cc1 [Cefsulodin sodium salt] (20 µM), the growth [1] was 0.613, the growth [2] was 0.995 and the growth [3] was 1.02. For the same compound, the “fold change of Histamine concentration” value [5] was 1 (inactive), the “fold change of Tryptamine concentration” value [6] was 0.876 (inactive) and the “fold change of Tryptamine concentration” value [7] was 0.796 (active). The “fold change of Putrescine concentration” value [8] was 0.97 (inactive), the “fold change of Putrescine concentration” value [9] was 1.01 (inactive) and the “fold change of Cadaverine concentration” value [10] was 1.07 (inactive). The “fold change of Cadaverine concentration” value [11] was 1 (inactive) and the “fold change of 2-Phenylethylamine concentration” value [12] was 0.886 (inactive).

With Clc1ccc(Nc2nnc(Cc3ccncc3)c3ccccc23)cc1 [Vatalanib] (20 µM) the growth [1] was 1.06, the growth [2] was 1.19 and the growth [3] was 1.08. For the same compound, the “fold change of Histamine concentration” value [5] was 0.91 (inactive), the “fold change of Tryptamine concentration” value [6] was 1.12 (inactive) and the “fold change of Tryptamine concentration” value [7] was 1.02 (inactive). For the same compound, the “fold change of Putrescine concentration” value [8] was 1.17 (inactive), the “fold change of Putrescine concentration” value [9] was 0.942 (inactive) and the “fold change of Cadaverine concentration” value [10] was 0.945 (inactive). For the same compound, the “fold change of Cadaverine concentration” value [11] was 1.02 (inactive) and the “fold change of 2-Phenylethylamine concentration” value [12] was 1.01 (inactive).

With N[C@@H](C(=O)N[C@@H]1C(=O)N2C(C(=O)O)=C(Cl)CC[C@H]12)c1ccccc1 [Loracarbef] (20 µM) the growth [1] was 0, the growth [2] was 1.15 and the growth [3] was 1.13. The “fold change of Histamine concentration” value [5] was 0.886 (inactive), the “fold change of Tryptamine concentration” value [6] was 0.0238 (active) and the “fold change of Tryptamine concentration” value [7] was 0.345 (active). For the same compound, the “fold change of Putrescine concentration” value [8] was 1.05 (inactive), the “fold change of Putrescine concentration” value [9] was 1.04 (inactive) and the “fold change of Cadaverine concentration” value [10] was 1.52 (active). For the same compound, the “fold change of Cadaverine concentration” value [11] was 1.05 (inactive) and the “fold change of 2-Phenylethylamine concentration” value [12] was 0.319 (active).

For CCCC1C(=O)N2C(N(C)C)=Nc3ccc(C)cc3N2C1=O (configuration not stated) [Azapropazone] (20 µM), the growth [1] was 1.1, the growth [2] was 1 and the growth [3] was 0.964. For the same compound, the growth [4] was 1.01, the “fold change of Histamine concentration” value [5] was 1.08 (inactive) and the “fold change of Tryptamine concentration” value [6] was 1.09 (inactive). The “fold change of Tryptamine concentration” value [7] was 0.961 (inactive), the “fold change of Putrescine concentration” value [8] was 0.996 (inactive) and the “fold change of Putrescine concentration” value [9] was 1 (inactive). For the same compound, the “fold change of Cadaverine concentration” value [10] was 0.997 (inactive), the “fold change of Cadaverine concentration” value [11] was 0.978 (inactive) and the “fold change of 2-Phenylethylamine concentration” value [12] was 0.91 (inactive).

With C/C=C(/C(=C/C)c1ccc(O)cc1)c1ccc(O)cc1 [Dienestrol] (20 µM) the growth [1] was 1.09, the growth [2] was 1.01 and the growth [3] was 1.04. For the same compound, the “fold change of Histamine concentration” value [5] was 1.02 (inactive), the “fold change of Tryptamine concentration” value [6] was 0.782 (inactive) and the “fold change of Tryptamine concentration” value [7] was 0.285 (active). The “fold change of Putrescine concentration” value [8] was 1.06 (inactive), the “fold change of Putrescine concentration” value [9] was 0.995 (inactive) and the “fold change of Cadaverine concentration” value [10] was 1.02 (inactive). For the same compound, the “fold change of Cadaverine concentration” value [11] was 1.03 (inactive) and the “fold change of 2-Phenylethylamine concentration” value [12] was 0.344 (inactive).
